pAkt inh – blocks phosphorylation of Akt | Neuro2A IGF-stimulated pAkt S473 HTRF, 20 min; active compounds read low | activity change, % for hits at 50 µM | hit rate 0.32% among 360,000 | AID 651550; in the data active means activity change below about -80%; inconclusive means mostly about -51% to -80%
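Neuro2A cells (4,500/well, DMEM with 0.5% FBS) were treated with compound at a single 50 µM final concentration, stimulated with 6 nM IGF for 20 min at 37 °C, and lysed. Phospho-Akt Ser473 was read by HTRF as 665/615 ratio ×10^4.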
KCNH2 3.1 inh – blocks the human KCNH2 3.1 channel isoform. U2OS KCNH2 3.1, thallium flux FluxOr; active compounds read low. activity change, % (tested at about 1.8 µM). hit rate 0.95% among 340,000. AID 720553;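 active means maximum activity change below -70%; inconclusive means maximum activity change from -70% to -50%; inactive means maximum activity change above -50%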;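 further: thallium influx rate constant from kinetic fluorescence after stimulation buffer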
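Steps: virus added to U2OS suspension (4 h, RT, dark); medium with 10% FBS added, cells plated, 37 C overnight; FluxOr/Red40 loading buffer 45 min RT; stimulation buffer, 2 min kinetic read; rate constant normalized.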
RXFP1 agonist – RXFP1 (human) receptor agonism | AID 2676 | HEK293T-RXFP1 cAMP TR-FRET, 30 min; response scale: percent of porcine relaxin response, buffer zero | hit rate 0.3% among 370,000 | Potency, µM (top dose mostly 57.5 µM), for the others: top-dose activation, actives largely listed as activators | Q9HBX9; active means well fitted activation curve with a large enough effect; inconclusive means small, poorly fitted or top-dose-only effect; further: potency means the concentration at half of the fitted maximal effect; nearly all actives have a fitted effect of over 60% in size
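HEK293 cells stably expressing RXFP1, treated 30 min at 37C with compounds plus PDE4 inhibitor Ro 20174; cAMP measured by HTRF TR-FRET. Normalized to buffer and 29 nM porcine relaxin; EC50 by Hill fit.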
KCNH2 WT inh – blocks the wildtype human KCNH2 potassium channel; U2OS, BacMam KCNH2, thallium flux FluxOr; active compounds read low; hit rate 0.37% among 340,000; Q12809; AID 720551; activity change, % at 1.84 µM;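 active means maximum activity change below -70%; inconclusive means maximum activity change between -70% and -50%; inactive means maximum activity change above -50%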
Target sequence (Q12809 whole entry, looked up): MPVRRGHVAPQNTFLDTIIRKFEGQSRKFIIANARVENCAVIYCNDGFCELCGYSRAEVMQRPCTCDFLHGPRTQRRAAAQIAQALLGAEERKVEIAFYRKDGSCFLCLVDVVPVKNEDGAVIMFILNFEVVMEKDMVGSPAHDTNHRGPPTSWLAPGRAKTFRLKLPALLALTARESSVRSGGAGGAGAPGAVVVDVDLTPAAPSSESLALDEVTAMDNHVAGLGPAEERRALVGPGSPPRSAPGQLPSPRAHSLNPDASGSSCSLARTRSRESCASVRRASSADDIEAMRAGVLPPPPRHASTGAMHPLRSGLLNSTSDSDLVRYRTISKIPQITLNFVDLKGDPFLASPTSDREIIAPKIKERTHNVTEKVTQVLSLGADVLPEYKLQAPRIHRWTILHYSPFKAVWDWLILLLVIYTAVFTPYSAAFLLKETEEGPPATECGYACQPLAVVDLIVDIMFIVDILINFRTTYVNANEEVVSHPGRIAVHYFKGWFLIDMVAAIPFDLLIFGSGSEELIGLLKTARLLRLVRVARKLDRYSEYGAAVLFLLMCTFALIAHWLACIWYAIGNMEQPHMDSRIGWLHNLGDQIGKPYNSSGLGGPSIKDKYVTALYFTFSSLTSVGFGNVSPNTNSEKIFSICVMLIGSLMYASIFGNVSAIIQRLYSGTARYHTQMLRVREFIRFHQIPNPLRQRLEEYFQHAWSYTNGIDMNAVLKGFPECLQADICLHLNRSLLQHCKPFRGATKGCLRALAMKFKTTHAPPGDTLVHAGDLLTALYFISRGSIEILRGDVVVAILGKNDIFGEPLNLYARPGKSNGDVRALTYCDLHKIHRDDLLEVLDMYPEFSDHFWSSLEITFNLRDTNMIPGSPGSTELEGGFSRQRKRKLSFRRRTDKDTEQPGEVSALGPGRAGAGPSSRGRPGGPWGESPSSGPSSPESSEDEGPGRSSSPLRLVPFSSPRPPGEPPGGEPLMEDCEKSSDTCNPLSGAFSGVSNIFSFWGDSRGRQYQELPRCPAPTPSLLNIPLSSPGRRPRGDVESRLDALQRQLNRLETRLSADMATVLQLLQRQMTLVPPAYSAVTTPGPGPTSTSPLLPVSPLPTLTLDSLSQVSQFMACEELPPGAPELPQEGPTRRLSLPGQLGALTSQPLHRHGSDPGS
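U2OS cells transduced with wild-type KCNH2 virus are loaded with FluxOr dye for 45 min, and thallium flux is measured in kinetic reads before and after stimulation buffer. Rate constants are normalized to DMSO controls.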
RXFP1 antag – blocks the human relaxin receptor RXFP1 | Q9HBX9 | HEK293-RXFP1, relaxin-stimulated cAMP HTRF, 30 min; active compounds read low | activity change, negative = inhibition, % at 57.5 µM | hit rate 0.59% among 350,000 | AID 1259400;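 active means activity change of -60% or lower, but not beyond a set lower limit; inconclusive means change between -60% and -40%, or beyond the set limit; inactive means change above -40%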
An asterisk follows results filed as active; i = inactive; u = inconclusive; x = no result given. Hits are enriched below; roughly 1.7% of the tested compounds scored in any of these assays. On the % scale 0 is the no-effect control and ±100 the full control effect.

SMILES	pAkt inh	KCNH2 3.1 inh	RXFP1 agonist	KCNH2 WT inh	RXFP1 antag
Cn1ccnc1C(O)c1ccc(OCc2ccccc2)cc1 (stereo not drawn)	i	-1	1%	5	-10
O=C(/C=C/c1ccccc1)/C=C/c1ccccc1	i	0	6%	14	-67*
CCCCCCCCCCn1c2c(c(=N)c3c1CCC3)CCC2	i	-7	0%	-6	-69*
O=C(COc1ccc(Br)cc1Br)NC(=S)N1CCCc2ccccc21	-92%*	-7	0%	-5	-13
CCCCn1nnnc1SCC(=O)NC1CCCCC1	i	-8	5%	-123*	0
O=c1oc2ccc(Br)cc2cc1-c1nc2ccccc2o1	i	-16	0%	-12	-4
OCC1(CCCc2ccccc2)CCN(Cc2cc(F)ccc2F)CC1	i	-16	0%	11	11
O=C(c1cc(Sc2ccc(Cl)cc2)nc2ccccc12)N1CCN(c2ccccn2)CC1	i	-78*	1%	8	-23
CC1CCN(C(=O)CCCC(=O)N2CCC(C)CC2)CC1	i	20	-2%	-71*	4
O=C(O)c1ccc(CNCc2ccccc2Cl)cc1	i	5	-1%	-4	-4
CC1(CCc2ccccc2)NC(=O)N(Cc2nnc(-c3ccccc3Br)o2)C1=O (stereo not drawn)	-108%*	-43	3%	-4	-4
COc1ccc(C(=O)NC2CCC(O)CC2)cc1S(=O)(=O)NCc1ccc(Cl)cc1 (stereo not drawn)	i	2	-1%	1	6
Cc1cccc(CNS(=O)(=O)c2csc(C(N)=O)c2)c1	x	-5	1%	-3	-14
N/C(Cc1ccc([N+](=O)[O-])cc1)=N\OC(=O)C(c1ccccc1)c1ccccc1	i	-82*	1%	3	-10
O=C(NCc1cccs1)Nc1cccs1	-114%*	1	0%	8	-7
Oc1ccc(N=Nc2ccc3c(c2)OCCO3)c2cccnc12	i	8	-3%	2	u
Cc1ccc(/C(N)=N/OC(=O)N2c3ccccc3Sc3ccccc32)cc1	i	8	x	-176*	-7
Cc1nc(N2CCN(c3ccccn3)CC2)c2c(C)c(C(=O)Nc3ccc(Br)cc3C)sc2n1	i	-99*	8%	-42	-18
O=[N+]([O-])c1cc(CN2CCOCC2)c2cccnc2c1O	i	18	0%	-4	-102*
O=C(N/N=C/c1cn(-c2cccs2)nc1-c1ccccc1)c1ccccc1O	i	-29	2%	5	-88*
Cn1c(=Nc2ccc(N3CCOCC3)cc2)ccc2ccccc21	i	-6	2%	3	-10
CCOC(=O)CCCCC(=O)c1[nH]c(=O)[nH]c1CSc1nnc2c3cc(Br)ccc3n(C)c2n1	x	x	14µM*	x	x
O=C(O)c1ccc(C(=O)Nc2cccc3ccccc23)c(C(=O)O)c1	i	-7	0%	5	6
N#CC1=C(SCC(=O)Nc2ccccc2)NC(=O)CC1c1ccc(O)cc1 (stereo not drawn)	i	7	0%	4	x
C(/C=C/c1ccccn1)=C\c1ccccc1	i	-81*	x	-5	-5
SMILES	pAkt inh	KCNH2 3.1 inh	RXFP1 agonist	KCNH2 WT inh	RXFP1 antag
CCN(CC)C(=O)CSc1nc(OC)cc(=O)[nH]1	i	1	3%	8	-8
O=C(O)C(=O)Nc1cccc(-c2nn[nH]n2)c1	x	x	x	x	2
O=C1c2ccccc2C(=O)N1CNc1ccccc1	-123%*	1	2%	-22	3
O=C(CCCOc1ccc(Cl)cc1Cl)Nc1ncccn1	i	1	2%	-1	-11
CCOC(=O)CSc1nnc2n(-c3ccccc3)c(=O)c3c4c(sc3n12)COC(C(C)C)C4 (stereo not drawn)	x	x	1%	x	-2
COc1ccc(SC[C@H](CC(C)C)N2CCN(CCc3ccccc3)CCC2=O)cc1	i	-106*	0%	-75*	x
CC(NC(=O)/C(C#N)=C/c1ccc([N+](=O)[O-])o1)c1ccccc1 (stereo not drawn)	i	-11	0%	2	-75*
COc1ccc(NC(=S)NNC(=O)C(C)n2nc(C)c([N+](=O)[O-])c2C)cc1 (stereo not drawn)	i	2	-3%	8	36
CCCc1cc(C(=O)N/N=C/c2ccc(CC)s2)c2ccccc2n1	-118%*	-7	-1%	13	-6
O=C(Cc1cccc2ccccc12)NC(NC(=S)Nc1ccccc1Cl)C(Cl)(Cl)Cl (stereo not drawn)	i	-5	5%	11	-63*
Cc1ccccc1NCC(=O)N/N=C/c1ccc([N+](=O)[O-])cc1	i	-112*	1%	-12	-9
Cc1ccc2[nH]c(=O)c(CN(Cc3cccs3)S(=O)(=O)c3ccc4c(c3)OCCO4)cc2c1	i	-120*	0%	3	5
COc1cc(/C=C2/NC(=O)N(Cc3ccccc3F)C2=O)ccc1O	i	-104*	0%	-5	-11
Cc1ccc(CNC(=O)Cn2cccc2)cc1	i	15	0%	-1	13
O=C(CNc1cccc2ccccc12)N/N=C/c1ccc([N+](=O)[O-])cc1	i	x	1%	-19	-5
O=C(c1ccc(C(F)(F)F)cc1)C1CCCN(Cc2cccn2-c2ncccn2)C1 (stereo not drawn)	i	-111*	u	-112*	7
NS(=O)(=O)c1cccc(NC(=O)CSc2ncnc3ccccc23)c1	i	-3	25µM*	-2	2
N#C/C=C1/NC(=O)c2ccccc2S1	-110%*	x	2%	2	-10
CC1CC(C)CN(C(=O)COC(=O)/C=C/c2cccc([N+](=O)[O-])c2)C1 (stereo not drawn)	i	-109*	0%	4	-2
CCCCCn1c(=S)[nH]c2ncccc2c1=O	i	8	-1%	-34	-8
C=CCn1cnc2c(c1=O)c1nc3ccccc3nc1n2/N=C/c1ccccn1	i	3	0%	-9	-3
Nc1c(Cl)cc(-c2csc(N3CCCC3c3nc4cc(Cl)c(Cl)cc4n3CCCO)n2)cc1Cl (stereo not drawn)	i	x	x	x	x
COC(=O)C1=C(C)NC(C)=C(C(=O)OCCN(C)Cc2ccccc2)C1c1cccc([N+](=O)[O-])c1 (stereo not drawn)	i	u	-1%	37	-76*
CCOC(=O)c1ccc(Nc2nnc(C)c3ccccc23)cc1	i	0	u	-3	11
